Assay outcomes from PubChem BioAssay.
The list is not random: actives were taken first. Their share in the collection is about 11%.
IMPase Li inh: qHTS Assay for Identifying the Cell-Membrane Permeable IMPase Inhibitors: Potentiation with Lithium | CHO-M1 cells, IP1 TR-FRET (IP-One), carbachol + lithium | Potency, µM (top dose mostly 59.4 µM), without a hit: top-dose activity, negative = IMPase inhibition, usual class: inhibitors | 210,000 tested, 0.35% active | AID 1457, 2008;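 further: IP1 builds up when IMPase is blocked and the TR-FRET signal falls; potency means the concentration at half of the fitted maximal effect; plate controls were basal vehicle for no effect and high inhibitor control for full effect; nearly all actives have a fitted effect of over 50% in size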
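CHO cells stably expressing M1 receptor (2000/well, cultured 16–30 h) treated 30 min at 37C with compound plus low lithium. Cytosolic IP1 by TR-FRET (665/620 ratio and 620 channel) after 10 min lysis; AC50 by Hill fit.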
NPSR antag: qHTS Assay for Antagonists of the Neuropeptide S Receptor: cAMP Signal Transduction; CHO-NPSR cells, cAMP TR-FRET, antagonist mode; AID 1461, 2008; 220,000 tested, 1% active; Potency, µM (highest dose often 38.3 µM), for the others: at the highest dose activity change, negative = inhibition, usual class: inhibitors; further: potency means the concentration at half of the fitted maximal effect; nearly all actives have a fitted effect of over 50% in size
ALDH1A1 block: qHTS Assay for Inhibitors of Aldehyde Dehydrogenase 1 (ALDH1A1); Aldehyde dehydrogenase 1A1 (Homo sapiens), P00352; Purified ALDH1A1, NADH fluorescence, propionaldehyde substrate; Potency, µM (series often up to 75.3 µM), without a hit: at the top dose activity, negative = inhibition, hits mostly inhibitors; 220,000 tested, 7.3% active; active means well fitted inhibition curve with a large enough effect, not every such curve was filed as active; inconclusive means small, poorly fitted or top-dose-only effect, or another doubt; inactive means no such curve, though single readings can be large or run the other way;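 further: potency means the concentration at half of the fitted maximal effect; plate controls were no enzyme wells and a reference inhibitor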
IMPase cell inh: qHTS Assay for Identifying the Cell-Membrane Permeable IMPase Inhibitors; inhibition (IP1 accumulation), % at 46.1 µM; Inositol monophosphatase 1 (Rattus norvegicus), P97697; 120,000 tested, under 10 active; CHO-M1 cells, IP1 accumulation, HTRF TR-FRET ratio; active means well fitted curve in the direction sought with a large enough effect in the signal ratio, not every such curve was filed as active; inconclusive means small, poorly fitted or top-dose-only effect, or a change in a side signal; inactive means no such curve, though single readings can be large or run the other way; the % refers to the signal ratio;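 further: cells stimulated with carbachol in lithium chloride buffer; plate controls were DMSO basal wells for no effect and reference inhibitor wells for full effect; higher means more IMPase inhibition seen as more IP1 and lower FRET ratio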
Target sequence (P97697 whole entry, looked up): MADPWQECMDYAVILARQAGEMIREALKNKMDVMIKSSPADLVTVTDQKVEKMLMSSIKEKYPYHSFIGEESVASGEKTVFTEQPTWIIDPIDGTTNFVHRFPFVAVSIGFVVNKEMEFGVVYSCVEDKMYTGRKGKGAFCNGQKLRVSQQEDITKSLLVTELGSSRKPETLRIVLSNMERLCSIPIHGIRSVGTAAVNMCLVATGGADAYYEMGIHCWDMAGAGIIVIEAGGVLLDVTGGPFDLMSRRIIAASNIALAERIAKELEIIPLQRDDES
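Elevated IP1 in lysates lowers TR-FRET signal (665/620 ratio and 620 channel reported). Cells were CHO-M1, given carbachol (50 uM as added) plus 50mM LiCl, pH 7.4, 30 min, 37C; compounds titrated up to 46 uM; AC50 by Hill equation.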
HPGD block: qHTS Assay for Inhibitors of HPGD (15-Hydroxyprostaglandin Dehydrogenase); purified HPGD, NADH fluorescence kinetic, PGE2 substrate; Potency, µM, inactives show at the top dose activity change, negative = inhibition, most hits filed as inhibitors; 150,000 tested, 4.3% active; AID 894, 2007; active means well fitted inhibition curve with a large enough effect, not every such curve was filed as active; inconclusive means small, poorly fitted or top-dose-only effect, or another doubt; inactive means no such curve, though single readings can be large or run the other way; further: potency means the concentration at half of the fitted maximal effect
Target sequence (P15428 whole entry, looked up): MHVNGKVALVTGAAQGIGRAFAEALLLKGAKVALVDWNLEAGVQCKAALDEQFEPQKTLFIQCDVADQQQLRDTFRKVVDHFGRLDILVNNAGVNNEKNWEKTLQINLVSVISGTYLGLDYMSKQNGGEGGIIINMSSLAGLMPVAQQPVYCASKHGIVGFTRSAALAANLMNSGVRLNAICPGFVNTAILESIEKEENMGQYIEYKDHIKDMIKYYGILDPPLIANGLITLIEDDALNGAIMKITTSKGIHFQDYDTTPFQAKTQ
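20 nM HPGD preincubated 15 min at room temperature with compound in 50 mM Tris-HCl pH 8, 0.01% Tween 20. Started with 1 mM NAD+ and 30 uM prostaglandin E2; NADH fluorescence (360/450 nm) read 5 times over 30-s intervals, last minus first.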
PNC inhibitor: High Content Assay for Compounds that inhibit the Assembly of the Perinucleolar Compartment; activity change (PNC), negative = inhibition, % at 10 µM; PC3M PTB-GFP, PNC prevalence imaging, 16 h; stronger effect = lower value; 140,000 tested, 3.1% active; AID 2417, 2010;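 active means readout at or below -70, meaning at least 70% loss of cells showing the perinucleolar compartment, a nuclear body marking cancer cells; inconclusive means readout between -30 and a set limit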;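 further: plate controls were DMSO wells for no effect and camptothecin positive control wells for full effect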
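PC3M cells stably expressing PTB-GFP, 750–1000 cells/well, treated 16 h at 37 °C with compound (23 nl of library stock), in duplicate. After paraformaldehyde fixation and Hoechst stain, imaged at 20x; PNC prevalence scored by image analysis.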
Numbers without * were called inactive; ? = inconclusive; · = not tested or not shown; [ ] = dose if it differs, or a comment. Unless noted, the call rests on the fitted dose curve; in most records, active means well fitted curve in the direction sought with a large enough effect; inconclusive means small, poorly fitted or top-dose-only effect, or another doubt; inactive means no such curve, though single readings can be large; an effect the other way counts as inactive or inconclusive. Unless noted, on the % scale 0 is the no-effect control and ±100 the full control effect.

SMILES | IMPase Li inh | NPSR antag | ALDH1A1 block | IMPase cell inh | HPGD block | PNC inhibitor
Cc1ccc(NC(=O)CN2C(=O)S/C(=C\c3cccn3C)C2=O)cc1 | -3.3%[38.3 µM] | -5.4%[46.1 µM] | 0.8% | -8.7 | 13.9% | 68.3
COc1cccc(CC2(CO)CCCN(C/C=C/c3ccccc3OC)C2)c1 (stereo not drawn) | · | 24.3% | ? | · | · | ·
Cc1ccc(NC(=S)Nc2cccc3cnccc23)cc1C | 22.9% | 4.1% | 2.51µM* | · | · | ·
CC(NC(=O)CSc1nnc(-c2cccc(S(=O)(=O)N3CCCCC3)c2)o1)C12CC3CC(CC(C3)C1)C2 (stereo not drawn) | -3.5%[38.3 µM] | 10µM* | -7.6% | 5.2 | -6.1% | 12.6
CCOC(=O)c1ccccc1-n1c(C)cc(C2N=C(N)Nc3nc4ccccc4n32)c1C (stereo not drawn) | 44.6%[38.3 µM] | 12.6µM* | ? | 11.0 | -15.5% | -17.1
CCOC(=O)c1oc2ccccc2c1CN1CCCCC1 | -0.8% | -3.1% | -3.7% | · | · | ·
COc1ccc(CCNC(=O)C2CCCN(c3nc(C)cc(C)n3)C2)cc1 (stereo not drawn) | 11.9% | -6.0% | -5.0% | · | · | ·
CC(C)CCN1C(=O)c2ccc(C(=O)NCc3ccco3)cc2C1=O | 27.3%[38.3 µM] | -19.7%[46.1 µM] | 11.2µM* | 4.9 | -16.0% | ?
CC1(NC(=O)COc2ccccc2-c2ccccc2)CCS(=O)(=O)C1 (stereo not drawn) | 29.2%[38.3 µM] | -0.1%[46.1 µM] | -6.8% | 2.5 | -3.6% | -95.8*
Cc1ccc(/C=N/c2sc3c(c2C#N)CCCCC3)o1 | 1.3%[38.3 µM] | 7.1%[46.1 µM] | ? | -0.9 | -14.5% | 7.4
Cc1cccc(N2CSC3=C(C#N)C(c4ccc(C)o4)CC(=O)N3C2)c1 (stereo not drawn) | -14.3%[38.3 µM] | -9.1%[46.1 µM] | 8.91µM* | -8.1 | 8.91µM* | ?
Cc1sc2ncnc(OCC(=O)N3CCN(C(=O)c4ccco4)CC3)c2c1C | -17.1% | 7.9% | 3.16µM* | · | · | ·
Brc1ccc(N/N=C(/N=Nc2nn[nH]n2)c2ccccc2)cc1 | -1.4% | -60.0% | 14.1µM* | · | · | ·
COc1cc(-c2nc(S(=O)(=O)c3ccc(Cl)cc3)c(N3CCOCC3)o2)cc(OC)c1OC | 24.7%[38.3 µM] | -11.6%[46.1 µM] | 1µM* | 1.1 | -10.9% | 66.7
CCOc1ccc(C2NC(=O)C(C#N)=C(S)N2c2ccc(OC)cc2)cc1OC (stereo not drawn) | 9.1%[38.3 µM] | ? | 20µM* | 12.5 | -28.9% | 20.0
CC(=O)Oc1oc(-c2ccccc2)nc1C=Nc1ccc(N(C)C)cc1 | · | -4.6% | 0.562µM* | · | · | ·
O=S(=O)(NC1CCCCC1Oc1ccccc1)c1ccc(Cl)cc1 (stereo not drawn) | 2.1% | -19.7% | ? | · | -1.6% | ?
Nn1c(COc2ccccc2)nc2ccccc2c1=O | -7.4%[38.3 µM] | -3.0%[46.1 µM] | 1.4% | -0.8 | -11.8% | -88.8*
COc1ccc(C)cc1-n1nnnc1SCC1CCCCO1 (stereo not drawn) | 4.9%[38.3 µM] | ? | 31.6µM* | 8.2 | -20.9% | 8.8
Cc1cccc(OCCc2c(C)[nH]c(=S)[nH]c2=O)c1 | 6.1% | 0.8% | 17.8µM* | · | · | ·
Cc1nn(C)c(C)c1S(=O)(=O)N(CC(=O)N1CCc2ccccc21)c1ccc(C(C)C)cc1 | 5.0%[38.3 µM] | -25.4%[46.1 µM] | 12.1% | 5.3 | -1.3% | 8.6
COc1ccc(N/C=C/C(=O)C(F)(F)F)cc1 | 2.1% | 1.5% | -6.1% | · | -1.0% | -22.6
COc1ccc(NC(=O)C(c2cc3c(cc2[N+](=O)[O-])OCO3)N2CCN(C=O)CC2)cc1 (stereo not drawn) | -6.6% | 12.6% | ? | · | -20.1% | ?
CCCN1C(=O)C(NC(C)=O)c2ccccc21 (stereo not drawn) | 11.5%[38.3 µM] | 2.8%[46.1 µM] | 0.126µM* | 0.0 | -3.5% | 47.9
O=C(NCc1ccc(N2CCCC2=O)cc1)NC1CCCCC1 | 19.1%[38.3 µM] | -4.3%[46.1 µM] | 6.2% | -5.2 | 22.4µM* | -1.0
COc1ccc(CC(=O)NCc2cccs2)cc1 | -0.4%[38.3 µM] | -8.8%[46.1 µM] | 3.0% | 12.1 | -28.4% | 0.0
CCC(C)(C)NC(=O)C(c1ccccc1)N(C(=O)c1csnn1)C1CC1 (stereo not drawn) | 7.3% | 1.3%[46.1 µM] | 6.1% | -7.4 | -11.0% | 400.0
